35 compounds from PubChem BioAssay (NCATS) can be followed below.

The subject of test [1] is CAOV3. The test can be described thus: Primary qHTS to identify gynecologic anti-cancer compounds using libraries of approved drugs and bioactive compounds (AID 1345084). Also: nearly all actives have a fitted effect of over 55% in size. The note with it: Gynecologic cancer cell panel viability, ATPlite luminescence, 48 h; series mostly up to 57.5 µM. In a few lines: (§1)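 Cells, 1,000 per well, plated 16 h, then exposed 48 h at 37 C to compounds. Viability by ATPlite luminescence after 15 min at room temperature.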
On the technique in general: In qHTS, concentration-response curves come from the screen itself.

The subject of test [2] is MCC-13. The test can be described thus: qHTS assay to identify novel small-molecules to repurpose for Merkel cell carcinoma treatment (AID 1296009). Also: nearly all actives have a fitted effect of over 60% in size. Particulars: MCC and control cell lines, CellTiter-Glo viability, 72 h; series mostly up to 46 µM. In a few lines:
(§2)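 After compound transfer in DMSO, plates were kept 72 hr at 37 degree celsius. Luminescent ATP signal from CellTiter-Glo served as viability measure, normalized against DMSO and no-cell controls.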

Test [3] has as its system MKL-2. Described as above. Particulars: MCC and control cell lines, CellTiter-Glo viability, 72 h; series mostly up to 46 µM. The procedure, abridged: as §2
Background: ATP-based viability assays read luminescence as a measure of living cells.

For test [4], the system named is NIH3T3. The test is described as above. Particulars: MCC and control cell lines, CellTiter-Glo viability, 72 h; at 44.8 µM (top of the series) unless noted. In a few lines:
as §2

The subject of test [5] is C33A. Description: Primary qHTS to identify gynecologic anti-cancer compounds using libraries of approved drugs and bioactive compounds (AID 1345084). Also: nearly all actives have a fitted effect of over 55% in size. Particulars: Gynecologic cancer cell panel viability, ATPlite luminescence, 48 h; series mostly up to 57.5 µM. In a few lines:
as §1

The test system of test [6] is CASKI. The test is described as above. Particulars: Gynecologic cancer cell panel viability, ATPlite luminescence, 48 h; series mostly up to 57.5 µM. In a few lines:
as §1

In test [7] the test system is MKL-1. The test can be described thus: qHTS assay to identify novel small-molecules to repurpose for Merkel cell carcinoma treatment (AID 1296009). Also: nearly all actives have a fitted effect of over 60% in size. Particulars: MCC and control cell lines, CellTiter-Glo viability, 72 h; series mostly up to 46 µM. In a few lines:
as §2

Test [8] has as its system UISO. Described as above. The note with it: MCC and control cell lines, CellTiter-Glo viability, 72 h; series mostly up to 46 µM. The procedure, abridged: as §2
Test [9] has as its system WaGa. The test is described as above. The note with it: MCC and control cell lines, CellTiter-Glo viability, 72 h; series mostly up to 46 µM. The procedure, abridged: as §2
Test [10] deals with MCC-26. The description is as above. The note with it: MCC and control cell lines, CellTiter-Glo viability, 72 h; series mostly up to 46 µM. In a few lines: as §2

Where “and” joins values, the source holds several entries; their conditions need not be identical. Identical values can stand only once. Records with an inconclusive call do not appear. The source holds several records for some structures; these can differ, active in one and inactive in another. Calls of active or inactive are those of the source. Calls follow the shape of the dose curve; as a rule, active = well fitted curve in the direction sought with a large enough effect; inconclusive = small, poorly fitted or top-dose-only effect, or another doubt; inactive = no such curve, though single readings can be large; an effect the other way counts as inactive or inconclusive.
Potency is read from the fitted curve at half-maximal effect.

As for `CC(C)Oc1ccc2c(=O)c(-c3ccccc3)coc2c1`, the Potency in test [1] is 22.4 µM (active).

Regarding `CCCOc1ccc2nc(NC(=O)OC)[nH]c2c1`, in test [2], the Potency was 188 nM (active). The Potency entry in [1] was “inactive”.

For the compound `Oc1ccc2ccccc2c1SSc1c(O)ccc2ccccc12`, the Potency entry in test [2] is “inactive”. In addition, the Potency in [3] is 20.9 µM (active). Further, the result in test [4] was inactive.

`O=C(O)c1cc(=O)c2c(OCC(O)COc3cccc4oc(C(=O)O)cc(=O)c34)cccc2o1`: the Potency result in test [5] and in test [6] was “inactive” throughout.

Regarding `Cc1cc(=O)c2c(O)c3c(O)cc(=O)c4c3c3c(cc(O)c1c23)C(C)(C)C=4O`, the Potency result in test [2], in [7], in test [3], in test [8] and in test [9] was “inactive” throughout. Besides, the Potency in [5] is 3.55 µM (active); in [1] it was 4.47 µM (active); in test [6], 2 µM (active).

With `CCCCC(CC)COC(=O)C(C#N)=C(c1ccccc1)c1ccccc1` (configuration not stated), the Potency result in [2], in test [7], in [9], in [5], in test [1] and in test [6] was “inactive” in each case. Also, in [4], the result was inactive.

Consider `O=Nc1c(-c2c(O)[nH]c3cc(Br)ccc23)[nH]c2ccccc12`, for which the Potency was 18700 nM (active) in test [2], 16.6 µM (active) in [3] and 59 nM (active) in test [8].

Consider `CCCCN(CCCC)CCC(O)c1cc2c(Cl)cc(Cl)cc2c2cc(C(F)(F)F)ccc12` (configuration not stated), for which the Potency result in [5] and in [6] was “inactive” in each case.

`CN(C)C(=O)[C@H](O)[C@H](Cc1ccccc1)NC(=O)c1cc2cc(Cl)ccc2[nH]1`: the Potency result in test [2], in [3], in test [9], in test [5] and in test [6] was “inactive” throughout. Besides, the call in test [4] was inactive. Moreover, in test [8], the Potency is 4180 nM (active).

Regarding `NCCCCNCCCN`, the Potency entry in test [2] and in test [8] was “inactive” throughout. In test [3], the Potency was 8.33 µM (active).

`Nc1ncn([C@H]2C[C@H](O)[C@@H](CO)O2)c(=O)n1`: the Potency result in [2], in test [7], in [3], in test [8], in test [9] and in test [5] was “inactive” in each case. Besides, in test [6], the Potency entry is “inactive”.

With `O=C(O)c1cn(-c2ccc(F)cc2)c2cc(N3CCNCC3)c(F)cc2c1=O`, the Potency entry in test [2], in [7], in [3], in test [8], in test [9] and in test [5] was “inactive” in each case. In addition, the Potency result in test [1] and in [6] was “inactive” throughout.

Regarding `COCCCN1CCC(NC(=O)c2cc(Cl)c(N)c3c2OCC3)CC1`, the Potency entry in test [5] and in test [6] was “inactive” throughout.

Take `O=C(NCC1CCCCN1)c1cc(OCC(F)(F)F)ccc1OCC(F)(F)F` (configuration not stated): the Potency result in test [2], in [7], in test [3], in [8], in test [9] and in test [5] was “inactive” throughout. In addition, the Potency entry in [1] and in [6] was “inactive” throughout.

As to `COc1cc(Nc2c(C#N)cnc3cc(OCCCN4CCN(C)CC4)c(OC)cc23)c(Cl)cc1Cl`, the Potency was 8.41 µM (active) and inactive in test [7]; 29.9 µM (active) and inactive in test [9]; 14.1 µM (active) in test [5]; 6.31 µM (active) in [1]. Besides, the Potency result in test [3] is “inactive”.

For the compound `CC1Cc2ccccc2N1NC(=O)c1ccc(Cl)c(S(N)(=O)=O)c1` (configuration not stated), the Potency entry in test [2], in [7], in test [3], in test [8], in [9] and in test [5] was “inactive” in each case. The Potency result in test [1] and in test [6] was “inactive” each time.

On to `O=C(NOCC1CC1)c1ccc(F)c(F)c1Nc1ccc(I)cc1Cl`, for which the Potency entry in test [10], in test [5], in [1] and in test [6] was “inactive” in each case. Besides, the Potency was 18.8 µM (active) and 20.9 µM (active) in test [7]; 15000 nM (active) in test [8]; 15 µM (active) in [9].

Regarding `N=C(N)c1ccc2cc(OC(=O)c3ccc(N=C(N)N)cc3)ccc2c1`, the Potency entry in test [2], in test [7], in [8], in test [5], in test [1] and in test [6] was “inactive” throughout. Further, the Potency entry in test [9] was “inactive and 26.6 µM (active)”.

As for `COc1cc(C(C)=O)ccc1OCCCN1CCC(c2noc3cc(F)ccc23)CC1`, the Potency entry in test [2], in test [7], in test [8], in test [9], in test [5] and in test [6] was “inactive” throughout. In addition, the outcome in [4] was inactive.

On to `Cc1cccc(C)c1OCC(=O)N[C@@H](Cc1ccccc1)[C@@H](O)C[C@H](Cc1ccccc1)NC(=O)[C@H](C(C)C)N1CCCNC1=O`, for which the Potency result in test [5], in [1] and in test [6] was “inactive” in each case.

For the compound `NC(=O)Cc1cccc(C(=O)c2ccccc2)c1N`, the Potency result in test [2], in test [7], in [3], in test [8], in [9] and in [5] was “inactive” each time. Further, the Potency result in test [1] and in test [6] was “inactive” each time.

In the case of `CC(C)C[C@H](NC(=O)[C@H](Cc1ccccc1)NC(=O)c1cnccn1)B(O)O`, the Potency in test [10] was 0.0376 µM (active); in test [7], 26.6 nM (active); in test [3], 0.006 µM (active); in test [8], 26.6 nM (active); in [9], 0.0168 µM (active); in [5], 0.1 µM (active).

As to `C=C(c1ccc(C(=O)O)cc1)c1cc2c(cc1C)C(C)(C)CCC2(C)C`, the Potency result in test [5], in test [1] and in test [6] was “inactive” throughout.

Take `Cc1nc(Nc2ncc(C(=O)Nc3c(C)cccc3Cl)s2)cc(N2CCN(CCO)CC2)n1`: in test [2], the Potency is 168 nM (active). Further, the Potency entry in test [7], in test [3], in [9] and in test [5] was “inactive” each time.

With `CC[C@]1(O)C[C@H]2CN(CCc3c([nH]c4ccccc34)[C@@](C(=O)OC)(c3cc4c(cc3OC)N(C=O)[C@H]3[C@@](O)(C(=O)OC)[C@H](OC(C)=O)[C@]5(CC)C=CCN6CC[C@]43[C@@H]65)C2)C1`, the Potency in test [2] was 209 nM (active) and 376 nM (active); in test [7], 9.3 nM (active) and 33.5 nM (active); in test [3], 0.0119 µM (active); in [8], 3 nM (active) and 21.1 nM (active); in test [9], 3.3 nM (active) and 26.6 nM (active); in test [5] it was 0.631 µM (active).

On to `CCCCc1ccc2nc(NC(=O)OC)[nH]c2c1`, for which the Potency is 296 nM (active) and 53.1 nM (active) in [2]; 0.794 µM (active) in test [5]. For the same compound, the Potency result in test [1] is “inactive”.

Take `Cc1nc2n(c(=O)c1CCN1CCC(c3noc4cc(F)ccc34)CC1)CCCC2`: the Potency result in test [2], in test [7], in test [3], in test [8], in test [9] and in [1] was “inactive” each time. Also, in test [6], the Potency entry was “inactive”.

Turning to `CCN(CC)CCOc1ccc(Cc2ccccc2)cc1`, the Potency entry in test [2], in test [7], in test [3], in test [8], in test [9] and in test [5] was “inactive” throughout. For the same compound, in [6], the Potency result is “inactive”.

On to `CN1C(C(=O)Nc2ccccn2)=C(O)c2sccc2S1(=O)=O`, for which the Potency entry in [5], in test [1] and in test [6] was “inactive” each time.

For `CCc1nc(N)nc(N)c1-c1ccc(Cl)cc1`, the Potency result in test [10], in test [7], in test [3] and in test [1] was “inactive” throughout. Moreover, the Potency in test [9] was 11.9 µM (active); in test [5], 5.01 µM (active).

Consider `CC(=O)O[C@H]1C(=O)[C@@]2(C)C([C@H](OC(=O)c3ccccc3)[C@]3(O)C[C@H](OC(=O)[C@H](O)[C@@H](NC(=O)c4ccccc4)c4ccccc4)C(C)=C1C3(C)C)[C@]1(OC(C)=O)CO[C@@H]1C[C@@H]2O` (some centres not stated), for which the Potency result in test [7], in [3] and in test [1] was “inactive” throughout.

For the compound `OC(CN1CCN(c2cccc(Cl)c2)CC1)C(c1ccccc1)c1ccccc1` (configuration not stated), the Potency result in test [2], in test [7], in test [8], in test [9], in test [5] and in test [6] was “inactive” in each case. Further, the compound was classed as inactive in [4].

`O=C1c2ccccc2-c2n[nH]c3cccc1c23`: in test [2], the Potency entry was “inactive”. Also, the Potency in test [7] is 3320 nM (active); in test [9], 2.64 µM (active).

Regarding `CCN(CC)C(=S)SSC(=S)N(CC)CC`, the Potency in test [2] was 2.09 µM (active) and 111 nM (active) and 944 nM (active); in test [7], 1.18 µM (active) and 62.4 nM (active) and 422 nM (active); in test [3] it was 1.32 µM (active) and 44.2 nM (active) and 531 nM (active); in test [8], 1.05 µM (active) and 70 nM (active) and 473 nM (active); in [9], 0.935 µM (active); in test [1] it was 7.08 µM (active). Also, the Potency in [6] is 35.5 µM (active) and inactive.

As for `COc1c2occc2cc2ccc(=O)oc12`, the Potency result in test [5], in [1] and in test [6] was “inactive” in each case.
